Our source for the outcome values is PubChem BioAssay AID485288 (Southern Research Specialized Biocontainment Screening …, 2010).

Potency and affinity values are given separately. The source made the active and inactive calls. A call without a number means that no potency is given here. No rule for the calls is given here.

The target in this assay is Large T antigen (Simian virus 40) (UniProt P03070). Description: SV40 large T antigen ATPase inhibitors, SAR follow-up, biochemical, ADP-Hunter detection, purified TAg, synthesized compounds, set 3 (AID 485288).
Large T antigen (Simian virus 40), sequence (P03070 whole entry, looked up): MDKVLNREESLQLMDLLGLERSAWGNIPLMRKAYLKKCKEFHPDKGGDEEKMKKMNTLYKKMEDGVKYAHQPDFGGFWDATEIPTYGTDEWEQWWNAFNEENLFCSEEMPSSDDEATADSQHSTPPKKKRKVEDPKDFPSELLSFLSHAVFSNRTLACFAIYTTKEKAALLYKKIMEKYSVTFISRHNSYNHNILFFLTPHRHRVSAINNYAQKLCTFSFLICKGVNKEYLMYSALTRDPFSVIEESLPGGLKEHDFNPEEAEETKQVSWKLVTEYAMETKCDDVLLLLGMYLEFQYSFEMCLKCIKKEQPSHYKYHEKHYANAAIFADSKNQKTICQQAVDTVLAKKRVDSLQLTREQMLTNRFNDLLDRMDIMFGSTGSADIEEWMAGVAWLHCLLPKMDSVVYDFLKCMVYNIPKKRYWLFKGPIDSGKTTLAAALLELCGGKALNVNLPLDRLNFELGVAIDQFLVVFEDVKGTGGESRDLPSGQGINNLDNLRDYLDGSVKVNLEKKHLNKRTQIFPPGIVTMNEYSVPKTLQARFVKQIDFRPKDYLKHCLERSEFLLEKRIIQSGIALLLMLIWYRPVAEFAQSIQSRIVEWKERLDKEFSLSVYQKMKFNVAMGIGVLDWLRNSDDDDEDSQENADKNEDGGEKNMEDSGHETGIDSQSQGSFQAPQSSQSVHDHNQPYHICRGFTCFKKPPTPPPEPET

For `Cc1cc(C(C)(C)c2ccc(O)c(C)c2)ccc1O`, the compound was called inactive. Then `CC(C)(c1ccccc1)c1ccc(O)cc1`, with “inactive”.
